# Measured values as given in article PMC12820563, “FoxP3 forms a head-to-head dimer in vivo and stabilizes its multimerization on adjacent microsatellites”.
# Whole data set: some 16,000 sequences, median “rpm ratio (pull-down/input)” near 0.94, cut for the highest 2% near 1.7. Only a selection was taken, and the highest values are over-represented in it overall.
# Target: T1, MBP-FoxP1dN (Mus musculus, UniProt P58462 326-579)
# T1 sequence: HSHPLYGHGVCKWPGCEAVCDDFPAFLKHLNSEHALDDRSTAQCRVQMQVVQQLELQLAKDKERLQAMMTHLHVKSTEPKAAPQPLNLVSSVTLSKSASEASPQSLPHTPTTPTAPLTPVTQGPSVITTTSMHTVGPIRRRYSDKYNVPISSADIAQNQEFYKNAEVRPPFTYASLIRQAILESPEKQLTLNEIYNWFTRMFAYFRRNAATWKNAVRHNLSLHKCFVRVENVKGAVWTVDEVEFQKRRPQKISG
# Experiment: PD-seq (MBP pull-down with sequencing); 20 mM Tris-HCl pH 7.5, 100 mM NaCl, 1.5 mM MgCl2, 0.4 uM protein, 0.1 uM dsDNA library, 30 min, room temperature, amylose pull-down; high values mean tight binding
# Conditions: protein: recombinant; tags: His6-MBP; chain copies: 2; dsDNA, one strand shown
# Summary of the method: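 In Tris pH 7.5 buffer with NaCl and MgCl2, 0.4 µM His6-MBP-tagged mouse FoxP3 or FoxP1 fragment lacking the N-terminus, from E. coli, met 0.1 µM Klenow-filled double-stranded degenerate DNA library for 30 min at room temperature. Three washes on amylose resin followed capture of the complexes, then proteinase K release of DNA, PCR barcoding and Illumina sequencing. Binding is taken as pooled-replicate reads-per-million enrichment of pull-down relative to input.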
row,Sequence,binding signal
1,GATGATTGTTCTCCCAGCTGATGAATTCTTTGTATCGAGTAAACAAATTTTCCTAATCTTTCTGTTCAAGCGCCATCTAC,1.21 RPM ratio (pull-down/input)
2,GATGATTGTTCTCCCAGCTGATGAATTTGCTATTTCGAGTAAACAAATTTTCCTAATCTTTCTGTTCAAGCGCCATCTAC,1.17 RPM ratio (pull-down/input)
3,GATGATTGTTCTCCCAGCTGATGAATTTATCAGATCGAGTAAACAAATTTTCCTAATCTTTCTGTTCAAGCGCCATCTAC,1.03 RPM ratio (pull-down/input)
4,GATGATTGTTCTCCCAGCTGATGAATTCCTTAGATCGAGTAAACAAATTTTCCTAATCTTTCTGTTCAAGCGCCATCTAC,0.924 RPM ratio (pull-down/input)
5,GATGATTGTTCTCCCAGCTGATGAATTCTGTTTTTCGAGTAAACAAATTTTCCTAATCTTTCTGTTCAAGCGCCATCTAC,1.99 RPM ratio (pull-down/input)
6,GATGATTGTTCTCCCAGCTGATGAATTAAAAGTCTCGAGTAAACAAATTTTCCTAATCTTTCTGTTCAAGCGCCATCTAC,0.816 RPM ratio (pull-down/input)
7,GATGATTGTTCTCCCAGCTGATGAATTCTGTGTATCGAGTAAACAAATTTTCCTAATCTTTCTGTTCAAGCGCCATCTAC,1.79 RPM ratio (pull-down/input)
8,GATGATTGTTCTCCCAGCTGATGAATTGCTCGACTCGAGTAAACAAATTTTCCTAATCTTTCTGTTCAAGCGCCATCTAC,0.946 RPM ratio (pull-down/input)
9,GATGATTGTTCTCCCAGCTGATGAATTTTGCTCCTCGAGTAAACAAATTTTCCTAATCTTTCTGTTCAAGCGCCATCTAC,0.907 RPM ratio (pull-down/input)
10,GATGATTGTTCTCCCAGCTGATGAATTTGTGTTATCGAGTAAACAAATTTTCCTAATCTTTCTGTTCAAGCGCCATCTAC,2.08 RPM ratio (pull-down/input)
11,GATGATTGTTCTCCCAGCTGATGAATTAAGAGAATCGAGTAAACAAATTTTCCTAATCTTTCTGTTCAAGCGCCATCTAC,0.949 RPM ratio (pull-down/input)
12,GATGATTGTTCTCCCAGCTGATGAATTTTTATTGTCGAGTAAACAAATTTTCCTAATCTTTCTGTTCAAGCGCCATCTAC,2.51 RPM ratio (pull-down/input)
13,GATGATTGTTCTCCCAGCTGATGAATTCAATTTGTCGAGTAAACAAATTTTCCTAATCTTTCTGTTCAAGCGCCATCTAC,1.07 RPM ratio (pull-down/input)
14,GATGATTGTTCTCCCAGCTGATGAATTACTACAATCGAGTAAACAAATTTTCCTAATCTTTCTGTTCAAGCGCCATCTAC,1.55 RPM ratio (pull-down/input)
15,GATGATTGTTCTCCCAGCTGATGAATTAATCAACTCGAGTAAACAAATTTTCCTAATCTTTCTGTTCAAGCGCCATCTAC,1.1 RPM ratio (pull-down/input)
16,GATGATTGTTCTCCCAGCTGATGAATTAGGAACGTCGAGTAAACAAATTTTCCTAATCTTTCTGTTCAAGCGCCATCTAC,0.882 RPM ratio (pull-down/input)

row,Sequence,binding signal
1,GATGATTGTTCTCCCAGCTGATGAATTAGCGCACTCGAGTAAACAAATTTTCCTAATCTTTCTGTTCAAGCGCCATCTAC,0.88 RPM ratio (pull-down/input)
2,GATGATTGTTCTCCCAGCTGATGAATTAACAGTTTCGAGTAAACAAATTTTCCTAATCTTTCTGTTCAAGCGCCATCTAC,1.09 RPM ratio (pull-down/input)
3,GATGATTGTTCTCCCAGCTGATGAATTTTACATATCGAGTAAACAAATTTTCCTAATCTTTCTGTTCAAGCGCCATCTAC,0.97 RPM ratio (pull-down/input)
4,GATGATTGTTCTCCCAGCTGATGAATTGCTTCGCTCGAGTAAACAAATTTTCCTAATCTTTCTGTTCAAGCGCCATCTAC,0.992 RPM ratio (pull-down/input)
5,GATGATTGTTCTCCCAGCTGATGAATTACCAGGTTCGAGTAAACAAATTTTCCTAATCTTTCTGTTCAAGCGCCATCTAC,0.873 RPM ratio (pull-down/input)
6,GATGATTGTTCTCCCAGCTGATGAATTATCGTTATCGAGTAAACAAATTTTCCTAATCTTTCTGTTCAAGCGCCATCTAC,1.11 RPM ratio (pull-down/input)
7,GATGATTGTTCTCCCAGCTGATGAATTGTTATTTTCGAGTAAACAAATTTTCCTAATCTTTCTGTTCAAGCGCCATCTAC,3.47 RPM ratio (pull-down/input)
8,GATGATTGTTCTCCCAGCTGATGAATTGGTGTCGTCGAGTAAACAAATTTTCCTAATCTTTCTGTTCAAGCGCCATCTAC,1.04 RPM ratio (pull-down/input)
9,GATGATTGTTCTCCCAGCTGATGAATTAGACTGATCGAGTAAACAAATTTTCCTAATCTTTCTGTTCAAGCGCCATCTAC,0.851 RPM ratio (pull-down/input)
10,GATGATTGTTCTCCCAGCTGATGAATTTGTATCATCGAGTAAACAAATTTTCCTAATCTTTCTGTTCAAGCGCCATCTAC,1.51 RPM ratio (pull-down/input)
11,GATGATTGTTCTCCCAGCTGATGAATTTGGTTGGTCGAGTAAACAAATTTTCCTAATCTTTCTGTTCAAGCGCCATCTAC,0.868 RPM ratio (pull-down/input)
12,GATGATTGTTCTCCCAGCTGATGAATTATGATGTTCGAGTAAACAAATTTTCCTAATCTTTCTGTTCAAGCGCCATCTAC,1.22 RPM ratio (pull-down/input)
13,GATGATTGTTCTCCCAGCTGATGAATTTGACCGATCGAGTAAACAAATTTTCCTAATCTTTCTGTTCAAGCGCCATCTAC,0.841 RPM ratio (pull-down/input)
14,GATGATTGTTCTCCCAGCTGATGAATTCGTGTATTCGAGTAAACAAATTTTCCTAATCTTTCTGTTCAAGCGCCATCTAC,1.35 RPM ratio (pull-down/input)
15,GATGATTGTTCTCCCAGCTGATGAATTTTTGCATTCGAGTAAACAAATTTTCCTAATCTTTCTGTTCAAGCGCCATCTAC,1.48 RPM ratio (pull-down/input)
